# Source: PubChem (National Center for Advancing Translational Sciences (NCATS))
# In the library only some 6.1% were active in any assay of this set; here they are far more common.
# D3 ag: agonists of human D3 dopamine receptor | P35462 | 410,000 compounds, 0.58% hits | AID 652048 | D3R DiscoveRx beta-arrestin cells, luminescence, 90 min | max activation, %; in the data active = max activation above about 30%; note: 0% is about no effect
# Target sequence (P35462 whole entry, looked up): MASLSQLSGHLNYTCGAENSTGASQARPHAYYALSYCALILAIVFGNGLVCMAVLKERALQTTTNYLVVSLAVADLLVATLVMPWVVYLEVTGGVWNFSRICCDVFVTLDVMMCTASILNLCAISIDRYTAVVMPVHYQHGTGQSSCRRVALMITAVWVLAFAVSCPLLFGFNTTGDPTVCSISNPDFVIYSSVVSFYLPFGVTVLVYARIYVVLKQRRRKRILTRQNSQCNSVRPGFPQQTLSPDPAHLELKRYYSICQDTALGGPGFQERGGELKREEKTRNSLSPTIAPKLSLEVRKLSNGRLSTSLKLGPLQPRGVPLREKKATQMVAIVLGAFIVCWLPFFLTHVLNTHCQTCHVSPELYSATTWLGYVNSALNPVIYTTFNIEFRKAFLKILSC
#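 Agonist-mode cell screen: cells plated at 1500/well and incubated overnight at 37 °C, then exposed to library compounds for 90 min at 37 °C. Detection reagent was added for 30–60 min at room temperature, and luminescence was read.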
# D1 antagonist: human D1 dopamine receptor antagonism; P21728; HEK293 TREx D1 cells, calcium flux, dopamine EC80; hits give low values; activity change, negative = inhibition, % at 10 µM; 360,000 compounds, 3.2% hits; AID 504652; in the data active = activity change below about -30%; note: % is set by controls: 0 for no effect and ±100 for the full control effect
#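 Cells carrying a force-coupled, tetracycline-inducible human D1 receptor report calcium flux. Each well gets a 10 s baseline, compound with 180 s monitoring, then an EC80 dopamine stimulus with a second 180 s kinetic read.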
# DRD3 antagonist: blocks the human D3 dopamine receptor. P35462. max response, negative = inhibition, %. AID 652054. 360,000 compounds, 2.5% hits. D3R cells, DiscoveRx beta-arrestin luminescence, antagonist mode; hits give low values; in the data active = max response below about -50%; inconclusive = no clear call, values can overlap the other calls; note: % is set by controls: 0 for no effect and ±100 for the full control effect
#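 Cells expressing the human receptor were seeded at 1500 cells/well, incubated overnight at 37 degrees C in 5% CO2, then exposed to library compounds with dopamine controls for 90 minutes at 37 degrees C before luminescent detection.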
# D1 potentiator: enhances dopamine response at the human D1 receptor. P21728. HEK293 TREx D1 cells, calcium flux, dopamine EC20 potentiation. potentiation, % at 10 µM. 360,000 compounds, 0.036% hits. AID 504651; in the data active = potentiation above about 30%; note: 0% is about no effect
# D1 ag: agonists of human D1 dopamine receptor. HEK293 T-REx D1 cells, calcium flux, agonist mode. 360,000 compounds, 1% hits. activation, % at 2 µM. AID 504660. P21728; in the data active = activation above about 30%; note: 0% is about no effect
#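 Agonism was scored from calcium flux recorded over 180 s (1 read/s) after pintool compound addition, following a 10-cycle baseline. Cells were inducible force-coupled HEK293 TREx D1, plated overnight at 30 C and loaded with no-wash calcium dye.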
# Starred values were filed as active, the others as inactive; ? = inconclusive; nt = no result shown; ! = repeats disagree.
SMILES,D3 ag,D1 antagonist,DRD3 antagonist,D1 potentiator,D1 ag
O=C(CC1C(=O)CCCC1=O)c1ccccc1,4.6,-2.8,7.1,2.2,7.1
COc1cccc(-c2nc(CS(=O)(=O)CC(=O)Nc3c(C)cc(C)cc3C)c(C)o2)c1,-4.0,-4.9,nt,-4.2,3.1
CSc1nnc(NC(=O)c2ccc(S(=O)(=O)N3CCOCC3)cc2)s1,1.8,-0.3,-59.2*,-0.8,2.6
CCc1ccc(-n2c(=O)c3sc4ccccc4c3n(Cc3cccc(F)c3)c2=O)cc1,0.7,7.6,nt,5.2,4.2
COc1ccc2[nH]c(=O)c(CN(C(=O)c3cccc(Cl)c3)c3ccccc3OC)cc2c1,9.1,-10.7,nt,1.9,2.1
COc1ccccc1CCNC(=O)C(=O)NCC(c1ccc2c(c1)OCO2)N1CCOCC1 (stereo unspecified),-10.6,-4.7,nt,0.3,0.7
CCN(CC)c1ccc(/C=N/N2C(=O)c3ccccc3C2=O)c(O)c1,2.5,-1.8,2.1,-3.0,4.4
CCN(CC)c1ccc2c(-c3ccc(S(=O)(=O)O)cc3S(=O)(=O)[O-])c3ccc(=[N+](CC)CC)cc-3oc2c1,-17.8,-18.4,0.0,-3.4,172.3*
COC(=O)CN1C(=O)[C@H]2[C@@H](c3ccc(C)o3)N3C(=O)CN(Cc4ccccn4)C(=O)[C@@]3(Cc3ccccc3)[C@H]2C1=O,39.1*,2.2,39.4,-3.4,3.0
Nc1ncnc2c1ncn2[C@@H]1O[C@H](CNCc2ccc(-c3cc(C(F)(F)F)ccc3Cl)o2)[C@@H](O)[C@H]1O,-74.7,nt,-75.8*,nt,nt
O=C(Nc1c(-c2ccccc2)[nH][nH]c1=O)c1ccc2c(c1)OCO2,-3.0,nt,-11.5,nt,nt
CCNC(=O)CSc1nnc(C2CC2)n1-c1ccccc1,0.6,-11.0,-24.8,3.1,0.6
Nc1nc(-c2ccccc2)c(-c2ccc([N+](=O)[O-])cc2)s1,6.7,-4.0,18.5,-3.6,71.3*
O=C(NCCS(=O)(=O)N1CCN(c2ccccc2F)CC1)C1CC(=O)N(c2ccccc2)C1 (stereo unspecified),-5.9,3.9,-0.7,-2.1,114.8*!
c1ccc(CNCc2nnc(-c3cc4ccccc4[nH]3)o2)cc1,nt,11.5,nt,0.1,5.3
N#Cc1c2ccc([N+](=O)[O-])cc2[n+]([O-])n1-c1ccccc1,nt,-61.3*,nt,-5.7,6.7
Cc1oc2ccc(O)c(CN3CCCCCC3)c2c1C(=O)Nc1cccc(C(F)(F)F)c1,-23.4,-19.4,nt,-0.3,28.0
CC(=O)c1c(C)[nH]c(C2=NNC(=NC(C)(C)C)SC2)c1C,8.0,-32.5*,-3.2,-8.2,1.8
CC1C/C(=N\NC(=S)NCc2ccccc2)CC(C)(C)C1 (stereo unspecified),-21.1,-16.4,-56.2*,-4.2,5.6
OC(CNC1CCCCC1)COCCOc1ccc(Br)cc1 (stereo unspecified),-4.9,-30.2*,-4.8,-1.5,48.1*
CC(=O)N(C)C1=C(N2CCOCC2)C(=O)c2ccccc2C1=O,-32.5,19.3,-56.7*,1.2,2.4
Cc1cccc2nc(CSc3nc4ccc([N+](=O)[O-])cc4[nH]3)cn12,-10.5,-37.4*,0.0,-21.7,0.3
C=CCOc1cccc(C2/C(=C(/O)c3ccc(Cl)cc3)C(=O)C(=O)N2CCN2CCOCC2)c1 (stereo unspecified),0.4,-4.3,-56.0*,1.6,1.0
CCOc1ccc(N(CC)S(=O)(=O)N2CCCC(C(=O)NCc3ccccc3OCC)C2)cc1 (stereo unspecified),-11.1,-0.8,nt,-4.7,12.7
CCCCCCCCCCCCN1[C@@H](CC(=O)OC)c2cc(F)cc(F)c2S1(=O)=O,30.6*,nt,8.0,nt,nt
SMILES,D3 ag,D1 antagonist,DRD3 antagonist,D1 potentiator,D1 ag
CC(=O)c1ccc(Nc2cc(C)nc3ccccc23)cc1,-2.0,6.6,2.2,0.8,0.3
OCC1(CCc2ccccc2)CCCN(C/C=C/c2ccccc2)C1 (stereo unspecified),-23.0,7.6,-68.2*,-7.5,5.6
CCc1ccc(Cn2c(CNS(=O)(=O)c3ccc(Cl)s3)nc3cccnc32)cc1,15.6,26.9,nt,-1.1,2.6
N#Cc1c(-c2ccccc2)c(C#N)c2nc3ccccc3n2c1N,10.2,-6.0,15.2,-1.3,13.1
COc1ccc(C(=O)Oc2cc(-c3ccc(OC)c(OC)c3)cc(=O)c3c(C)oc(C)c23)cc1,-9.8,2.8,nt,-2.0,1.0
O=C(O)CCc1c(C(=O)O)[nH]c2ccccc12,-9.4,5.8,10.9,-4.2,0.6
CC(=O)Nc1cccc(C(=O)Nc2cccc3ncccc23)c1,-0.3,0.0,13.6,-4.4,0.7
O=C(Nc1ccc(Cl)cc1)c1csc(COCCO)n1,2.3,nt,0.3,nt,nt
C=CCn1c(SCC(=O)Nc2sc(C)c(C)c2C(=O)OCC)nnc1-c1sc(N)nc1C,6.0,2.7,69.3,-3.4,1.2
COc1ccc(C(F)(F)F)cc1NC(=O)C(OC(=O)CNC(=O)c1ccccc1)c1ccccc1 (stereo unspecified),nt,9.2,nt,-7.0,8.2
Cc1cc(-c2ccc(C)c(S(=O)(=O)Nc3cccc(C#N)c3)c2)on1,1.4,8.1,nt,-3.2,5.2
Cc1ccc(C)c(NC(=S)N/N=C2\CCc3ccccc32)c1,-1.1,2.4,-28.0,4.3,0.8
COc1ccc(CNCc2cccc(C)c2)cc1,-14.1,3.6,?,6.5,4.0
Cc1ccc(-c2nc(-c3cc4c([nH]c3=O)CC(C)(C)CC4=O)sc2C)cc1,8.1,7.9,nt,1.9,1.4
O=C(Cn1[nH]c(=O)c2ccccc2c1=O)NC1CCN(Cc2ccccc2)CC1,-8.3,12.7,-71.8*,4.0,2.7
CCOC(=O)c1sc2ccccc2c1S(=O)(=O)Nc1cccc(C(F)(F)F)c1,4.9,-14.5,nt,-6.2,0.9
O=C(c1ccccc1)c1c2c(cc3sc4ccccc4[n+]13)-c1cccc3cccc-2c13,-1.6,-24.8,-0.9,-4.6,241.7*
c1ccc2c(CNCCN3CCOCC3)cccc2c1,-20.7,-31.6*,-24.7,-10.7,2.5
C=CCOc1ccccc1CNCCCN1CCOCC1,-14.4,-11.2,-59.1*,-6.0,3.8
CCCn1nc2cc(C(=O)NCCc3cccs3)ccc2c1OCC,-7.6,-82.9*,7.7,-12.1,1.4
C/C=C(\C)C(=O)NCCN1C2=NC[C@H](C)N2C[C@@H]1Cc1ccc(OC)cc1,-7.9,8.5,8.8,-3.1,0.1
CC(=O)Oc1ccc([C@@H]2COc3c(ccc4c3C=CC(C)(C)O4)C2)c(OC(C)=O)c1,37.8*,nt,26.6,nt,nt
